In PubChem BioAssay (NCATS):
Inconclusive results are not listed. Some structures have more than one record in an assay (separate samples or runs), and their calls can disagree. Activity calls are given as the source filed them. Calls follow the shape of the dose curve; as a rule, active = well fitted inhibition curve with a large enough effect; inconclusive = small, poorly fitted or top-dose-only effect; inactive = flat fitted curve, though single readings scatter.

Columns and labels:
[1] = tested on: NIH3T3; assay: Cytotoxic Profiling of Annotated Libraries Using Quantitative High-Throughput Screening (AID 1296008); conditions: Five cell lines viability, CellTiter-Glo ATP luminescence, 48-72 h; max response: stronger effect = lower value
Summary of the method: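 Cytotoxicity was measured as CellTiter-Glo ATP luminescence, read after 10 min at room temperature. Compound treatment of the cells lasted 48 or 72 hr at 37 degrees Celsius in a qHTS format.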

[2] = tested on: CRL-7250; assay: qHTS assay to identify novel small-molecules to repurpose for Merkel cell carcinoma treatment (AID 1296009); conditions: MCC and control cell lines, CellTiter-Glo viability, 72 h; at 44.8 µM (top of the series) unless noted
Summary of the method: (§1)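 72 hr, 37 degree celsius; NPC 8-pt / MIPE 11-pt dose response; compound pinned in DMSO; CellTiter-Glo, 10 min RT, luminescence; normalized to no-cell and DMSO controls.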

[3] = tested on: HEK293T; assay: as above; conditions: MCC and control cell lines, CellTiter-Glo viability, 72 h; at 44.8 µM (top of the series) unless noted
Summary of the method: as §1

[4] = tested on: MCC-13; assay: as above; conditions: MCC and control cell lines, CellTiter-Glo viability, 72 h; series mostly up to 46 µM
Summary of the method: as §1

[5] = tested on: MCC-26; assay: as above; conditions: MCC and control cell lines, CellTiter-Glo viability, 72 h; series mostly up to 46 µM
Summary of the method: as §1

[6] = tested on: MKL-1; assay: as above; conditions: MCC and control cell lines, CellTiter-Glo viability, 72 h; series mostly up to 46 µM
Summary of the method: as §1

[7] = tested on: MKL-2; assay: as above; conditions: MCC and control cell lines, CellTiter-Glo viability, 72 h; series mostly up to 46 µM
Summary of the method: as §1

[8] = tested on: NIH3T3; assay: as above; conditions: MCC and control cell lines, CellTiter-Glo viability, 72 h; at 44.8 µM (top of the series) unless noted
Summary of the method: as §1

[9] = tested on: UISO; assay: as above; conditions: MCC and control cell lines, CellTiter-Glo viability, 72 h; series mostly up to 46 µM
Summary of the method: as §1

[10] = tested on: HACAT; assay: as above; conditions: MCC and control cell lines, CellTiter-Glo viability, 72 h; at 44.8 µM (top of the series) unless noted
Summary of the method: as §1
% is scaled to controls: 0 for no effect and ±100 for the full control effect; potency is read from the fitted curve at half-maximal effect.
Also: nearly all actives have a fitted effect of over 60% in size.

CC1=C(C(=O)O)N2C(=O)[C@@H](N)[C@H]2SC1
inactive: outcome [1] | outcome [2] inactive [at 17.4 µM] | outcome [3] inactive [at 17.4 µM] | Potency [4] | Potency [5] | Potency [6] | Potency [7] | outcome [8] inactive [at 17.4 µM] | Potency [9]

CCNC(=O)CC1N=C(c2ccc(Cl)cc2)c2cc(OC)ccc2-n2c(C)nnc21 (stereo unspecified)
inactive: max response [1] 4.41% | outcome [1] | outcome [3] | Potency [4] | Potency [5] | Potency [6] | outcome [8] | Potency [9]

CCN1C[C@]2(OC(=O)c3ccccc3NC(C)=O)CC[C@H](OC)[C@@]34[C@H]5CC6[C@@H](OC)C[C@](O)(C(C[C@@H]23)[C@@H]14)[C@@]5(O)[C@@H]6OC
inactive: outcome [1] | outcome [2] | outcome [10] | Potency [4] | Potency [5] | Potency [6] | Potency [7] | outcome [8] | Potency [9]

CC(C)N[C@@H]1CCn2c(=O)[nH]c3cccc(c32)[C@@H]1O
inactive: max response [1] -1.8% | outcome [2] | Potency [4] | Potency [5] | Potency [9]

CC(C)(C)C(O)C(Oc1ccc(Cl)cc1)n1cncn1 (stereo unspecified)
inactive: max response [1] 3.17% | outcome [2] inactive [at 92 µM] | Potency [4] | Potency [5]

CC(=O)Nc1ccc(OC[C@](C)(O)C(=O)Nc2ccc([N+](=O)[O-])c(C(F)(F)F)c2)cc1
inactive: max response [1] 2.34% | outcome [1] | outcome [3] | Potency [4] | Potency [5] | Potency [6] | Potency [7] | outcome [8] | Potency [9]

Cc1ccccc1-n1c(Cn2ncc3c(N)ncnc32)nc2cccc(C)c2c1=O
active: Potency [4] 13.2 µM | Potency [9] 1.32 µM
inactive: max response [1] 1.98% | outcome [1] | outcome [2] | outcome [10] | outcome [3] | Potency [7] | outcome [8]

C=C[C@@H]1CN2CCC1C[C@H]2[C@H](O)c1ccnc2ccccc12 (stereo partly specified)
inactive: max response [1] -22.5% | outcome [2] | Potency [4] | Potency [5] | Potency [6] | Potency [7] | Potency [9]

O=C(N[C@H]1CN2CCC1CC2)c1ccc(Cl)cc1
inactive: max response [1] -6.97% | outcome [1] | outcome [2] | outcome [10] | outcome [3] | Potency [4] | Potency [5] | Potency [6] | Potency [7] | outcome [8] | Potency [9]

S=C(NC1CCCCC1)N1CCC(c2cnc[nH]2)CC1
inactive: max response [1] -20.5%

COC(=O)[C@@H](N)CCCN=C(N)N[N+](=O)[O-]
inactive: max response [1] 1.58% | outcome [2] | Potency [4] | Potency [5] | Potency [6] | Potency [7] | Potency [9]

COC1=C[C@@H]2[C@@H]3Cc4ccc(OC)c(O)c4[C@]2(CCN3C)CC1=O
inactive: outcome [1] | outcome [2] | outcome [10] | Potency [4] | Potency [5] | Potency [6] | Potency [7] | outcome [8] | Potency [9]

C1CCC(NC2CCCCC2)CC1
inactive: max response [1] -2.97% | outcome [2] | Potency [4] | Potency [5] | Potency [6] | Potency [7] | Potency [9]

O=c1[nH]c2ccccc2n1C1CCN(Cc2ccc(-c3[nH]c4cc5ncnc5cc4nc3-c3ccccc3)cc2)CC1
inactive: max response [1] -3.31% | outcome [2] | Potency [4] | Potency [5] | Potency [6] | Potency [7] | Potency [9]

CC(C)(C)c1cc(C=C(C#N)C#N)cc(Br)c1O
inactive: outcome [1] | outcome [2] | Potency [4] | Potency [5] | Potency [6] | Potency [7] | outcome [8] | Potency [9]

CC1=NN=C(c2ccc(N)cc2)c2cc3c(cc2C1)OCO3
inactive: outcome [1] | outcome [2] | Potency [4] | Potency [5] | Potency [6] | Potency [7] | outcome [8] | Potency [9]

O=C(Nc1ccncc1)C(=O)c1cn(Cc2ccc(Cl)cc2)c2ccccc12
active: Potency [1] 0.0526 µM

Cc1ccccc1-n1c(Cn2cnc3c(N)ncnc32)nc2cccc(C)c2c1=O
inactive: max response [1] -1.65% | outcome [3]
active: Potency [1] 2.64 µM | Potency [5] 6.62 µM | Potency [9] 3.72 µM

C/C=C(/C)C(=O)O[C@H]1C(C)=C2[C@H]([C@@H]1OC(=O)CCCCCCC)[C@@](C)(OC(C)=O)C[C@H](OC(=O)CCC)[C@@]1(O)[C@H]2OC(=O)[C@@]1(C)O
active: Potency [1] 0.0517 µM

CC(C)N(CCNC(=O)CN1CCCC1=O)C(C)C
inactive: max response [1] 2.3% | outcome [1] | Potency [4] | Potency [5] | Potency [6] | Potency [7] | outcome [8] | Potency [9]

O=[N+]([O-])c1ccc([As](=O)(O)O)cc1
active: Potency [7] 8.41 µM
inactive: outcome [1] | outcome [2] | outcome [10] | outcome [3] | Potency [4] | Potency [5] | Potency [6] | outcome [8] | Potency [9]

Oc1ccc2c3c1O[C@H]1c4[nH]c5c(c4C[C@@]4(O)[C@@H](C2)N(CC2CC2)CC[C@]314)C[C@@]1(O)[C@H]2Cc3ccc(O)c4c3[C@@]1(CCN2CC1CC1)[C@H]5O4
inactive: max response [1] -5.25% | outcome [2] | outcome [3] | Potency [4] | Potency [5] | Potency [6] | Potency [7] | Potency [9]

CN1CCN(c2ccc([N+](=O)[O-])c3no[n+]([O-])c23)CC1
inactive: max response [1] 0.637% | outcome [1] | Potency [4] | Potency [5] | Potency [6] | outcome [8] | Potency [9]

CC(=O)OCC1=C(C(=O)O)N2C(=O)[C@@H](N)[C@@H]2SC1
inactive: max response [1] -7.48% | outcome [2] | Potency [4] | Potency [5] | Potency [6] | Potency [7] | Potency [9]

CC(C)[C@]12O[C@H]1[C@@H]1O[C@]13[C@]1(O[C@H]1C[C@H]1C4=C(CC[C@@]13C)C(=O)OC4)[C@@H]2O
active: Potency [1] 0.092 µM
